Results filed as inconclusive are left out. A number with no mark means an inactive call. Activity calls are given as the source filed them. Calls follow the shape of the dose curve; as a rule, active = well fitted inhibition curve with a large enough effect; inconclusive = small, poorly fitted or top-dose-only effect; inactive = flat fitted curve, though single readings scatter. Peptide text beside a SMILES is read from it.
What follows are compounds tested on CP203 (assay: qHTS profiling for inhibitors of Plasmodium falciparum proliferation (AID 504749; also: nearly all actives have a fitted effect of over 60% in size;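 as to activity, negative = inhibition: 0% = DMSO vehicle and full inhibition = artemisinin control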)). Details: P. falciparum in erythrocytes, SYBR Green DNA, 72 h; series mostly up to 28.7 µM; activity, negative = inhibition: at the top concentration.
Source text: NIH National Institute of Allergy and Infectious Diseases [NIAID] NIH Chemical Genomics Center [NCGC] MLPCN Grant: None Assay Provider: Xinzhuan Su, NIAID NCGC Assay Overview: Plasmodium falciparum is a virulent malarial parasite that kills 1-2 million people worldwide each year. Transmitted by mosquitoes, the sporozoite form of the parasite enters the blood stream to infect hepatocytes, where they become merozoites that infect red blood cells (erythrocytes). Within erythrocytes, merozoites begin a […] cycle of growth and division, after which the parasite is released to infect new red blood cells. Gametocytes, which form within erythrocytes as well, circulate in the bloodstream and are ingested by the mosquito, thereby completing the life cycle. To profile malarial isolates for differential chemical responses and to identify inhibitors of malarial growth, an assay that measures P. falciparum growth and replication within erythrocytes was employed. This assay uses a DNA binding fluorescent dye (SYBR Green) to detect parasite DNA following cell lysis. Because mature erythrocytes lack DNA, only Plasmodium-derived DNA is detected.
NCGC Assay Protocol Summary: The SYBR Green viability assay was adapted from a method described previously (Plouffe et al., 2008). For screening 3 ul culture medium was dispensed into 1536 well black clear bottom plates (Aurora Biotechnologies) using a Multidrop Combi (Thermo Fisher Scientific Inc.), 23 nL compounds in DMSO were added by a pin tool (Kalypsys), and 5 ul of erythrocytes infected with P. falciparum (0.3% parasitemia, 2.5% hematocrit final concentration) were added. The plates were incubated at 37 C in a humidified incubator in 5% CO2 for 72 h, and 2 ul lysis buffer (20 mM Tris HCl, 10 mM EDTA, 0.16% saponin, 1.6% triton X, 10X SYBR Green I supplied as 10,000X […] by Invitrogen) was added to each well. The plates were mixed for 25 sec with gentle shaking and incubated overnight at room temperature in the dark. The following morning, fluorescence intensity at 485(14) nm excitation and 535(25) nm emission wavelengths was measured on an EnVision (Perkin Elmer) plate reader. Plate reads were normalized relative to the control inhibitor (0.29 uM artemisinin) and vehicle (DMSO) wells present on each plate and then corrected by an algorithm using vehicle-only control plates at the beginning and end of the compound plate stack.
Potency is read from the fitted curve at half-maximal effect.

Compound | activity, negative = inhibition | Potency
CCCc1cc(=O)[nH]c(=S)[nH]1 | 4.03% | –
Cn1c(NCCN(CCO)CCCc2ccc([N+](=O)[O-])cc2)cc(=O)n(C)c1=O | 1.13% | –
Cc1c(C(=O)NN2CCCCC2)nn(-c2ccc(Cl)cc2Cl)c1-c1ccc(Cl)cc1 | – | 13.5 µM (active)
COc1cc(OC)c(C(=O)CCCN2CCCC2)c(OC)c1 | -2.56% [at 12.8 µM] | –
COC(=O)[C@H](Cc1ccccc1)NC(=O)[C@@H](N)CC(=O)O (H-Asp-Phe-OMe) | 16.9% | –
CC1(C)NC(=O)N(c2ccc([N+](=O)[O-])c(C(F)(F)F)c2)C1=O | -0.275% | –
CC(C)(S)[C@@H](N)C(=O)O | -18.3% | –
CCCOc1ccc2nc(NC(=O)OC)[nH]c2c1 | -0.655% | –
CCC(C)(Oc1ccc(C2(c3ccc(OC(C)(CC)C(=O)O)cc3)CCCCC2)cc1)C(=O)O (stereo not given) | -3.11% | –
O=C(CS(=O)Cc1ccco1)NCC=CCOc1cc(CN2CCCCC2)ccn1 (stereo not given) | -1.54% | –
CC(C)c1ccc2oc3nc(N)c(C(=O)O)cc3c(=O)c2c1 | -1.49% | –
CCCCN(CCCC)CCC(O)c1cc2c(Cl)cc(Cl)cc2c2cc(C(F)(F)F)ccc12 (stereo not given) | – | 0.0228 µM (active)
N[C@@H](Cc1cc(I)c(Oc2cc(I)c(O)c(I)c2)c(I)c1)C(=O)O | -17.5% | –
O=C1c2ccccc2-c2n[nH]c3cccc1c23 | -4.22% | –
CN(C)C(=O)COC(=O)Cc1ccc(OC(=O)c2ccc(N=C(N)N)cc2)cc1 | -14.4% | –
CCN(CC)CCOc1ccc(Cc2ccccc2)cc1 | 8.1% | –
CCOc1cc(CC(=O)N[C@@H](CC(C)C)c2ccccc2N2CCCCC2)ccc1C(=O)O | -4.27% [at 12.8 µM] | –
CCCCc1ccc2nc(NC(=O)OC)[nH]c2c1 | -8.56% [at 12.8 µM] | –
Cc1cc2c(s1)Nc1ccccc1N=C2N1CCN(C)CC1 | 6.13% | –
CCOC(=O)c1c(C)n(C)c2ccc(O)cc12 | 0.88% | –

Compound | activity, negative = inhibition | Potency
COc1ccc(C2(C#N)CCC(C(=O)O)CC2)cc1OC1CCCC1 (stereo not given) | 1.9% | –
CNC[C@@H](O)[C@@H](O)[C@H](O)[C@H](O)CO | 2.16% | –
Cc1ncc([N+](=O)[O-])n1CC(C)O (stereo not given) | -13.1% | –
O=C(NC(Cc1cc(=O)[nH]c2ccccc12)C(=O)O)c1ccc(Cl)cc1 (stereo not given) | -0.566% | –
CCCCCCCCCCCCCCCCCCCCCCO | -0.486% | –
O=C(O)CCNC(=O)c1ccc(N=Nc2ccc(O)c(C(=O)O)c2)cc1 | -2.56% | –
c1ccc2[nH]c(-c3cscn3)nc2c1 | -1.8% | –
Cc1cc(=O)c2c(O)c3c(O)cc(=O)c4c3c3c(cc(O)c1c23)C(C)(C)C=4O | – | 1.9 µM (active)
Cc1cccc(C)c1OCC(=O)N[C@@H](Cc1ccccc1)[C@@H](O)C[C@H](Cc1ccccc1)NC(=O)[C@H](C(C)C)N1CCCNC1=O | – | 6.01 µM (active)
C=CCc1cc(OC)c(O)c(C(=O)NCCO)c1 | -3.44% | –
Cc1cc2cc3c(C)cc(=O)oc3c(C)c2o1 | -15.2% [at 12.8 µM] | –
Cc1cc(=O)oc2cc(O)ccc12 | -3.91% [at 12.8 µM] | –
COc1cc2c(cc1OC)C1CC(=O)C(CC(C)C)CN1CC2 (stereo not given) | -8.08% | –
CS(=O)(=O)OCCCCOS(C)(=O)=O | -21.9% | –
CCCCC(CC)COC(=O)C(C#N)=C(c1ccccc1)c1ccccc1 (stereo not given) | -21.2% | –
C[Se]CCC(N)C(=O)O (stereo not given) | 1.92% | –
Nc1ccc(S(N)(=O)=O)cc1 | -3.22% | –
O=C(O)c1cccnc1Nc1cccc(C(F)(F)F)c1 | 0.569% | –
Nc1cc(C(Cl)=C(Cl)Cl)c(S(N)(=O)=O)cc1S(N)(=O)=O | -8.57% [at 12.8 µM] | –
C[C@H](Cn1cnc2c(N)ncnc21)OCP(=O)(O)O | 0.157% | –
